Laboratory results as given in PubChem BioAssay AID489025 (Southern Research Specialized Biocontainment Screening …, 2010).
Out of some 2,300 compounds screened, about 790 (34%) were called active. The rule behind the calls is not given here. This is one part of the list. Measured potencies and affinities stand elsewhere.

assay: THP-1 cell cytotoxicity, dose response, cytotoxicity control for non-replicating M. tuberculosis project (AID 489025); conditions: THP-1 cell viability; series mostly up to 40 µM

Compound | outcome
COc1cc(C=O)ccc1OCCOCCOc1ccc(Cl)cc1 | inactive
O=C1/C(=C\c2ccco2)SC(=S)N1c1ccc(O)cc1 | inactive
CCOc1cc(C=O)cc(N=Nc2cccc([N+](=O)[O-])c2)c1O | inactive
O=C(Oc1ccccc1)c1cccc(COC(=O)c2cnccn2)c1 | inactive
CCOC(=O)C1CSC(CC(=O)Nc2ccc(Cl)c(Cl)c2)C(=O)N1 (stereo not given) | inactive
CC(C)(C)NC(=O)C(=O)NNC(=O)COc1ccc(Br)cc1 | inactive
O=C(N/N=C\C=C\c1ccco1)c1cncc(Br)c1 | inactive
CC(/C=C/c1ccccc1)=N\NC(=O)c1ccc2c(c1)OCCO2 | inactive
CCC(=O)c1ccc(OC(=O)c2ccc(Br)o2)cc1 | inactive
Cc1cc(C)n2[nH]c(=O)c(N=Nc3cccc(Cl)c3)c2n1 | inactive
Clc1ccc2c(N3CCCC3)ccnc2c1 | inactive
Cc1ccc2[nH]c(C)c(CCNC(=O)c3cc4cc([N+](=O)[O-])ccc4oc3=O)c2c1 | inactive
O=C(COc1ccc([N+](=O)[O-])cc1)NNC(=O)c1cccs1 | inactive
COc1ccc(OCCOC(=O)c2cccs2)cc1 | inactive
CCc1ccc(OCCCC(=O)NCc2ccco2)cc1 | inactive
CCCOC(=O)c1ccc(OC(=O)c2ccco2)cc1 | inactive
c1ccc2[nH]c(NC3=NCCC3)nc2c1 | inactive
Cc1cc2n(n1)SC(Nc1ccccc1)N2 (stereo not given) | inactive
O=C(COC(=O)c1cc(Br)ccc1Cl)NC1CCCC1 | inactive
COC(=O)COc1ccc2c(-c3cccc([N+](=O)[O-])c3)cc(=O)oc2c1 | inactive
O=C(CN1CCC(NC(=O)c2cccc(F)c2)CC1)Nc1ccc(Br)cc1 | inactive
NC(=O)C1(N2CCCCC2)CCN(C2CC(=O)N(CCc3ccccc3)C2=O)CC1 (stereo not given) | inactive
c1ccc(OCc2nnc3sc(-c4cccs4)nn23)cc1 | inactive
c1ccc(OCc2nn3c(-c4ccccn4)nnc3s2)cc1 | inactive

Compound | outcome
CCOC(=O)Cn1cc(C#N)c2cccc(CC)c21 | inactive
Cc1occc1C(=O)N/N=C/C(Br)=C\c1ccccc1 | inactive
Cc1oc(=O)c(NC(=O)c2ccccc2)cc1C(=O)c1ccccc1 | inactive
O=C(O)c1ccccc1-c1ccccc1C(=O)Nc1nc2ccccc2s1 | inactive
O=C(COC(=O)c1ccc(O)cc1O)c1ccc2c(c1)OCO2 | inactive
O=C(COC(=O)c1cc(Br)ccc1O)Nc1ccc2c(c1)OCO2 | inactive
COc1ccc(OC(=O)c2cc3ccccc3o2)cc1 | inactive
CCCC(O)(CCC)C(=O)NNc1ccc(C)cc1 | inactive
O=c1[nH][nH]c(-c2ccccc2O)c1C(C[N+](=O)[O-])c1cccc(Cl)c1 (stereo not given) | inactive
C[C@@H]1CN=C2N(CCNC(=O)CCC3CCCCC3)[C@H](Cc3ccc(O)cc3)CN21 | inactive
CC(C)[C@H]1CN=C2N(C[C@H](C)NC(=O)CCC3CCCCC3)[C@H](Cc3ccc(O)cc3)CN21 | inactive
CCCC(=O)N1CCC(Cc2ccccc2)CC1 | inactive
O=C(CN1CCC(Cc2ccccc2)CC1)NC(=O)NC1CCCCC1 | inactive
O=C(c1ccccc1)C1CN(Cc2ccccc2)CCC1(O)c1ccccc1 (stereo not given) | inactive
CC(C)CNc1nc(=S)nc(N(C)C)[nH]1 | inactive
O=C(COc1ccc(Br)cc1)Nc1ccc([N+](=O)[O-])cn1 | inactive
COc1ccc(Cc2nnc(-c3ccccc3)o2)cc1 | inactive
CCn1nnc(NC(=O)c2sc3ccccc3c2Cl)n1 | inactive
O=C(Nc1nccs1)c1sc2ccccc2c1Cl | inactive
NC1CCN(c2c(F)cc3c(=O)c(C(=O)O)cn(C4CC4)c3c2Cl)C1 (stereo not given) | inactive
Cc1ccc(NC(=O)COC(=O)C(NS(=O)(=O)c2ccc(Cl)cc2)C(C)O)cc1C (stereo not given) | inactive
CCc1ccccc1NC(=O)C1COc2ccccc2O1 (stereo not given) | inactive
CCOCCOC(=O)c1ccc(NC(=O)C2COc3ccccc3O2)cc1 (stereo not given) | inactive
CCOC(=O)c1cc2cc3ccccc3cc2oc1=O | inactive

Compound | outcome
Cc1ccc2nc(CCc3nc4ccc(C)cc4[nH]3)[nH]c2c1 | inactive
O=C(COC(=O)CC1CCCC1)Nc1ccc(Cl)cn1 | inactive
Cc1cc(C)n(-c2ccc(C(=O)Oc3ccc4c(c3)OCO4)cc2)n1 | inactive
CC(=O)c1ccc(OC(=O)c2ccc(-n3nc(C)cc3C)cc2)cc1 | inactive
CCOC(=O)c1nn(-c2ccccc2)c2nc(Nc3ccccc3)cc(=O)n12 | inactive
CCOc1ccc(OCC(=O)Nc2ccc(OC)cc2)cc1 | inactive
O=C(OCc1c(Cl)cccc1Cl)c1ccccn1 | inactive
CCCN1C(=O)S/C(=C\c2ccc(N3CCOCC3)o2)C1=O | inactive
C/C(=N\Nc1ccc(Cl)cc1)c1c(O)cc(C)oc1=O | inactive
COc1ccc2oc(=O)c(/C(C)=N/NC(=O)c3ccncc3)cc2c1 | inactive
COc1cccc(C(=O)C2CCCN(CC3=Cc4cc(OC)ccc4OC3)C2)c1 (stereo not given) | inactive
CCn1cc(C(=O)NC(C)C23CC4CC(CC(C4)C2)C3)cn1 (stereo not given) | inactive
O=C(c1ccc(Cl)cc1)c1nnc(-c2ccncc2)o1 | inactive
O=C(CCc1ccccc1F)N1CCN(c2ccccc2)CC1 | inactive
Cc1ccc(S(=O)(=O)N2CCC(C(=O)OCc3ccccc3)CC2)cc1C | inactive
O=C(OCC(=O)N1CCN(c2ccccc2)CC1)c1ccc2ccccc2n1 | inactive
O=C(OCC(=O)N1CCN(c2ccccc2)CC1)c1ccc(Cl)cc1[N+](=O)[O-] | inactive
CC(NC(=O)COc1ccccc1F)C1CC2CCC1C2 (stereo not given) | inactive
O=C(NCCc1ccccc1)c1nc(-c2cccs2)no1 | inactive
COc1ccc(NC(=O)COc2ccccc2)cc1Cl | inactive
CCOC(=O)Nc1cccc(OCC(=O)Nc2ccccc2OC)c1 | inactive
Cc1ccc(CNCc2cc(Cl)ccc2O)cc1 | inactive
CC(Cc1ccccc1Sc1ccccc1)N(C)C (stereo not given) | inactive
CCOc1ccccc1NC(=O)COn1nnc2ccc(Cl)cc21 | inactive

Compound | outcome
CCOc1cccc2cc(C(=O)Nc3nccs3)c(=O)oc12 | inactive
OC(C#CCN1CCOCC1)c1cccs1 (stereo not given) | inactive
Cc1[nH]nc2c1C(c1ccc(OC(=O)c3ccco3)cc1)C(C#N)=C(N)O2 (stereo not given) | inactive
CCOC(=O)CN1NC2(CCCC(C)C2)NC1=S (stereo not given) | inactive
CCOC(=O)c1cc(-c2csc(COc3ccccc3Cl)n2)on1 | inactive
COCCOC(=O)c1c(C)oc2ccc(OC(=O)c3ccco3)cc12 | inactive
CC(=O)N1CCN(C(=O)CC2OC(=O)c3ccccc32)CC1 (stereo not given) | inactive
COCCn1c(C)cc(C(=O)COC(=O)c2ccc(Br)o2)c1C | inactive
CCCN1C(=O)SC(CC(=O)Nc2ccccc2)C1=O (stereo not given) | inactive
Nc1nnc(Sc2ncccc2[N+](=O)[O-])s1 | inactive
CNc1nnc(Sc2ncccc2[N+](=O)[O-])s1 | inactive
COc1ccc(OCCSc2nnc(Cc3cccc4ccccc34)n2N)cc1 | inactive
O=C(c1ccccc1)n1c(=O)c(F)cn(COCCBr)c1=O | inactive
CCOC(=O)C(Nc1ccc2ccccc2c1)C(=O)OCC | inactive
O=C(Cn1cc([N+](=O)[O-])nc1[N+](=O)[O-])N1CCN(c2ccccc2)CC1 | inactive
Cc1nnc(NC(=O)c2ccc3ccccc3c2)o1 | inactive
COc1cccc(NC(=O)c2cc3ccccc3oc2=O)c1 | inactive
O=c1oc2ccccc2c2c1nc(C(F)(F)F)n2-c1ccccc1 | inactive
COC(=O)CN(C#N)c1nc(SC)nc(N(C)C)n1 | inactive
Cc1ccc(N2NC(=O)/C(=C/C=C/c3ccco3)C2=O)cc1C | inactive
O=C(NC(=S)Nn1cnc2c(cnn2-c2ccccc2)c1=O)c1ccccc1 | inactive
CCOC(=O)Cn1c2ccc(F)cc2c2nc(C)sc21 | inactive
Cc1nnc(N/N=C/c2ccc(Br)cc2)n1N | inactive
Cc1ccccc1OCC(=O)OCC(=O)c1ccc[nH]1 | inactive

Compound | outcome
CC1(CCc2ccc3c(c2)OCO3)NC(=O)c2ccccc2N1 (stereo not given) | inactive
O=C(COc1ccc(Br)cc1)N/N=C1/SCC(=O)N1Cc1ccco1 | inactive
CCc1nnc(N/N=C/c2c(F)cccc2Cl)n1N | inactive
O=C(N/N=C1\CCCc2c1[nH]c1ccc(Cl)cc21)c1ccncc1 | inactive
Cc1ccsc1/C=N/NC(=O)c1ccncc1 | inactive
COc1ccc(C(C)=O)cc1COC(=O)c1ccc2ccccc2n1 | inactive
c1nc2n(n1)C1=C(CCCC1)C1(CCCCC1)N2 | inactive
CN(C)S(=O)(=O)c1ccc(C(=O)Oc2ccccc2)cc1 | inactive
CC1CCN(S(=O)(=O)c2cccc(C(=O)Oc3ccc([N+](=O)[O-])cc3)c2)CC1 | inactive
CCOC(=O)c1ccc(NC(=O)NS(=O)(=O)c2ccc(C)cc2)cc1 | inactive
Cc1ccc(NC(=O)CN(C)CC(=O)Nc2ccc(F)c(Cl)c2)cc1 | inactive
CCOc1ccc(NC(=O)c2nnn(CC(=O)Nc3ccccc3OC)c2N)cc1 | inactive
CC(C)C(=O)Nc1cccc(-c2nc3ccccc3c(=O)o2)c1 | inactive
CCOC(=O)Cn1c(C)c(Br)c(=O)c2cccc(C)c21 | inactive
CN(C)Cc1ccccc1Sc1ccc(Br)cc1 | inactive
FC(F)(F)c1nc(SCc2ccc(Cl)cc2Cl)n[nH]1 | inactive
O=[N+]([O-])c1ccc(CN2CCN(c3ccccc3Cl)CC2)o1 | inactive
COC(=O)COc1ccc(S(=O)(=O)N2CCN(c3ccccc3F)CC2)cc1 | inactive
Cc1ccccc1N1CCN(Cc2ccc([N+](=O)[O-])o2)CC1 | inactive
O=C(CN1CCCCC1)Nc1nnc(-c2ccc([N+](=O)[O-])cc2)s1 | inactive
Cc1cc2cc(CNC(=O)C3CCCC3)ccc2n1C | inactive
O=C(CN1CCN(c2ccccc2)CC1)Nc1nnc(-c2ccccc2)s1 | inactive
Cc1ccc(CNC(=O)c2cnccn2)cc1 | inactive
O=C(Oc1ccccc1)c1ccc(COC(=O)c2cnccn2)cc1 | inactive
